# In PubChem BioAssay AID624310 (Broad Institute, 2012):
# Activity calls are given as the source filed them.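 How the source made its calls: active means compound lowering absorbance whose fitted half-maximal concentration is at most twice its top valid dose; inconclusive means flat fit with 30 to 70% inhibition, or poor fit; inactive means the rest, including wrong-direction or flat responses.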
# Target: Protein disulfide-isomerase (Homo sapiens) (UniProt P07237)
# Assay: PDI inhibitors, insulin aggregation turbidity, confirmation, biochemical, absorbance, dry powder samples (AID 624310)
# Sequence of Protein disulfide-isomerase (Homo sapiens) (P07237 whole entry, looked up): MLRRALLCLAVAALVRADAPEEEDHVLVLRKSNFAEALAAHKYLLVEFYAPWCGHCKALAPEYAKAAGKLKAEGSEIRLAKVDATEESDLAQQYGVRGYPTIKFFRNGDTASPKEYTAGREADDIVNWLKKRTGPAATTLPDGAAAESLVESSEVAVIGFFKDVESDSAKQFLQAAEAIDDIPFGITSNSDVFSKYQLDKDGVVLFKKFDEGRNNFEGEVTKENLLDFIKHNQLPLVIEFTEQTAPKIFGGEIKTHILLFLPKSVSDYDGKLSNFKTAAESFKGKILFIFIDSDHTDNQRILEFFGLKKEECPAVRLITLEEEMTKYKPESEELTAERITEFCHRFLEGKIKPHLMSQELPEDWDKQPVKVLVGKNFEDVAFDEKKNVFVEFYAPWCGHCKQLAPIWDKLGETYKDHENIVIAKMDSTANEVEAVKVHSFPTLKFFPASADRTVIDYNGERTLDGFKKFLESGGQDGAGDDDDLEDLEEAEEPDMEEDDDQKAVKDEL
structure (smiles),measurement,value
C[C@H]1CN([C@@H](C)CO)C(=O)c2cccc(NS(C)(=O)=O)c2O[C@H]1CN(C)Cc1ccc(Oc2ccccc2)cc1,outcome,inactive
